# Measurements taken from PubChem BioAssay (NCI).
# About 83,000 compounds went through this panel and 20% of them were active in at least one assay; those are over-represented in the sample as a whole.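 How to read the values: 0–100, growth inhibition (40 = 60% inhibited); 0, no net growth; -100 to 0, cell death (-40 = 40% of starting cells died; -100 = all dead).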 A number with no mark means an inactive call. Activity calls are given as the source filed them. The calls were made as follows: active = growth percent below 10; inactive = the rest.
# Tests used:
# Test in all cases: NCI-60 one-dose screen, 48 h (100 = growth as untreated, 0 = no growth, -100 = all killed)
# Conditions in all cases: 10 µM unless noted
# HCT-15 colon = test system: HCT-15 colon
# HT29 colon = test system: HT29 colon
# SNB-75 CNS = test system: SNB-75 CNS
# SNB-19 CNS = test system: SNB-19 CNS
# U251 CNS = test system: U251 CNS
# PC-3 prostate = test system: PC-3 prostate
# SK-MEL-5 melanoma = test system: SK-MEL-5 melanoma
# UACC-62 melanoma = test system: UACC-62 melanoma
# SK-MEL-28 melanoma = test system: SK-MEL-28 melanoma
# LOX IMVI melanoma = test system: LOX IMVI melanoma
SMILES,growth (HCT-15 colon),growth (HT29 colon),growth (SNB-75 CNS),growth (SNB-19 CNS),growth (U251 CNS),growth (PC-3 prostate),growth (SK-MEL-5 melanoma),growth (UACC-62 melanoma),growth (SK-MEL-28 melanoma),growth (LOX IMVI melanoma)
COc1ccccc1-n1cnc(N)c1C(=O)c1cc(OC)c(OC)c(OC)c1,35.5%,11.7%,8.36% (active),55.1%,36.8%,50.2%,28.5%,29.1%,51.5%,–
COc1cccc(-c2nn(-c3ccccc3)cc2-c2ccnc(NCCCNS(=O)(=O)c3ccccc3)c2)c1,26.5%,19%,62.1%,47.9%,34%,15.7%,11.3%,–,–,33.1%
COc1ccc(-c2cc(-c3c(C)oc4cc5occc5c(OC)c4c3=O)nc(N)c2C#N)cc1OC,55.6%,67%,40.3%,64.3%,48.9%,62.6%,52.7%,–,–,50.2%
O=S(=O)(NCCNc1cc(-c2cn(-c3ccccc3)nc2-c2cccc(O)c2)ccn1)c1ccccc1,17.9%,24.1%,78.4%,72.4%,43.3%,30.1%,34%,–,–,54.7%
COc1ccccc1CNc1nc(N)nc2[nH]c3ccc(O)cc3c12,41%,18.9%,35.8%,59%,37.4%,65.5%,38.3%,–,–,43.2%
COc1ccc(O)c(-c2cc(-c3ccc(Cl)cc3)c(C#N)c(=O)[nH]2)c1,66.5%,75.7%,62.7%,69.7%,46.6%,55.6%,57.7%,–,–,63.2%
Nc1c(C(=O)Nc2c(Cl)cccc2Cl)sc2nc3c(cc12)C(=O)CCC3,35.5%,13.3%,14.1%,39.6%,26.4%,39.9%,10.4%,–,–,44.4%
COC(=O)[C@]12CC[C@@H](C)[C@H](C)[C@@H]1C1=CC[C@@H]3[C@@]4(C)C[C@@H](OC(C)=O)[C@H](OC(C)=O)[C@@](C)(COC(C)=O)[C@@H]4[C@H](O)C[C@@]3(C)[C@]1(C)CC2,7.64% (active),2.23% (active),34.6%,24.2%,7.43% (active),4.25% (active),-71.5% (active),–,–,2.68% (active)
Cc1cc2nc3c4cc(Cl)ccc4n(CCN(C)C)c3nc2cc1C,-25.1% (active),1% (active),26.3%,15.4%,12.3%,27.2%,41%,-70.7% (active),-59.3% (active),–
COc1ccc(-c2nc3ncccn3c2-c2nc3ccc(Br)cc3[nH]2)cc1,84.6%,88.9%,86.8%,89.9%,89.7%,65.5%,74.9%,76.5%,92.6%,–
